Bim-Bcl-W: disrupts Bim peptide binding to human Bcl-W; bead-based flow cytometry; inhibition, % at 10 µM; 0.02% of 190,000 active; AID 952;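 note: higher means less fluorescent Bim peptide bound to Bcl-W beads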
Bcl-B Bim block: human Bim-Bcl-B interaction inhibition | Q9HD36 | bead-based flow cytometry, Bim peptide-Bcl-B binding | inhibition, % at 10 µM | 0.073% of 190,000 active | AID 951
Bim-Bcl-XL: disrupts Bim peptide binding to human Bcl-XL | Q07817 | bead flow cytometry, fluorescence | inhibition, % at 10 µM | 0.04% of 190,000 active
Bim-Bcl-2: disrupts Bim peptide binding to human Bcl-2; Bead-based flow cytometry, Bim peptide-Bcl-2 binding; 0.06% of 190,000 active; P10415; inhibition, % at 10 µM; in the data active = inhibition above about 40%
Target sequence (P10415 whole entry, looked up): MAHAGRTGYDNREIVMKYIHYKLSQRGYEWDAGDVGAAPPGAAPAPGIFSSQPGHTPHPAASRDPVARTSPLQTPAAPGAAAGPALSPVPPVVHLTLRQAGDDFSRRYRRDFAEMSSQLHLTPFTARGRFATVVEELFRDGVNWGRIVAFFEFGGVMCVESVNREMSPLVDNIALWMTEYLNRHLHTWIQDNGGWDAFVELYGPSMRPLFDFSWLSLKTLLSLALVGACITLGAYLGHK
Bim-Bfl-1: disrupts Bim binding to human Bfl-1; Bead-based flow cytometry, Bim-Bfl-1 binding inhibition; AID 1008; 0.12% of 190,000 active; Q16548; inhibition, % at 10 µM
Target sequence (Q16548 whole entry, looked up): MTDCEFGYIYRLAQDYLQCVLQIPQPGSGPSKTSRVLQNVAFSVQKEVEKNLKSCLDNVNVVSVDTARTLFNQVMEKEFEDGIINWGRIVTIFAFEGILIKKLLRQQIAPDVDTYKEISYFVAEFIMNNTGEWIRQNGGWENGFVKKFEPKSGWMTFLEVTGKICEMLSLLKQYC
Large screens that a line does not name were inactive. Shown are actives, neighbours in structure and some others; about 0.2% of the full set was active somewhere. Cut-off read from the data, not from the text of the source, unless noted: active = inhibition above about 40%.

COc1ccccc1Cn1nnc2c(=O)[nH]c(C3CCN(C(=O)c4ccc(C)cc4)CC3)nc21	Bcl-B Bim block 50
Cc1ccc(-n2[nH]c(C)c(/C=N/Nc3ccc([N+](=O)[O-])cc3[N+](=O)[O-])c2=O)cc1C	Bcl-B Bim block 42, Bim-Bcl-XL 43, Bim-Bfl-1 42
O=C(Nc1nnc(SCc2ccccn2)s1)C1CC(=O)N(c2ccccc2)C1 (stereo not given)	Bim-Bcl-XL 40
COc1cc2c(cc1OC)C(C(=O)N1CCCCC1)C(c1ccccc1F)N(C)C2=O (stereo not given)	none
CCN1/C(=C/c2ccc3cc(C)cc(C)c3[n+]2CC)Sc2cc(C)ccc21	Bim-Bfl-1 45
CCOC(=O)Cn1nc(C)n(-c2ccc(C(C)(C)C)cc2)c1=O	none
COc1ccc(-c2nc(CSCC(=O)N3CCc4ccccc4C3)c(C)o2)cc1OC	none
N=C1C(c2nc3ccccc3s2)=C(O)CN1Cc1ccccc1	Bcl-B Bim block 83, Bim-Bcl-2 85, Bim-Bfl-1 68
O=C(C1CCC(Cn2c(=S)[nH]c3ccccc3c2=O)CC1)N1CCN(c2ccccn2)CC1 (stereo not given)	Bcl-B Bim block 52
CCn1c(C)nc2cc(C(=O)N/N=C/c3ccc(O)c(O)c3O)ccc21	Bim-Bfl-1 52
c1cncc(-c2nc(NCC3COc4ccccc4O3)c3ccccc3n2)c1 (stereo not given)	none
COc1c(F)c(F)c(C(=O)Nc2ccccc2N2CCN(C(=O)C(C)C)CC2)c(F)c1F	Bim-Bcl-2 83 (no result: Bcl-B Bim block, Bim-Bfl-1)
O=C(C1CCC(Cn2c(=S)[nH]c3ccccc3c2=O)CC1)N1CCOCC1 (stereo not given)	none
CCOc1ccc(/C=C2\SC(=S)NC2=O)cc1OC	none
CC(=O)OCCNc1cc(SCc2ccco2)c2nonc2c1[N+](=O)[O-]	none
Fc1ccc(Nc2nc(Oc3ccc4c(c3)OCO4)nc(N3CCOCC3)n2)c(F)c1	none
CCOC(=O)C1=C(CC)Nc2ccccc2N=C1NC(=O)c1ccc(S(=O)(=O)N2CCOCC2)cc1	Bcl-B Bim block 75, Bim-Bcl-2 78, Bim-Bfl-1 57
CCOC(=O)C1=C(CC)Nc2ccccc2N=C1NC(=O)c1ccc(S(=O)(=O)N(C)C)cc1	none
CCc1nc2ccccc2n1CC1CC1(Cl)Cl (stereo not given)	none
COc1cccc(S(=O)(=O)Nc2cccnc2)c1	none
CN(C)S(=O)(=O)N(CC(=O)Nc1ccccc1C(F)(F)F)c1ccccc1	Bim-Bcl-2 86 (no result: Bcl-B Bim block, Bim-Bfl-1)
O=C(/C=C/NNC(=O)c1ccccc1)c1ccc(Br)cc1	none
S=c1[nH]cc(-c2ccccc2)n1-c1ccccc1Cl	none
CCCN1C(=O)/C(=C\C=C2/Sc3ccccc3N2CC)SC1=S	none
COc1cccc(NC(=S)N2CCn3cccc3C2c2cccnc2)c1 (stereo not given)	none
Cc1nn(Cc2ccccc2)c(C)c1C(=O)OCC(=O)c1cc(C)n(C2CC2)c1C	none
Cc1ccc(C(=O)N/N=C2/NC(=O)CC(C(=O)Nc3ccccc3)S2)cc1 (stereo not given)	Bim-Bcl-XL 40
COc1c(F)c(F)c(C(=O)Nc2ccccc2N2CCN(C(C)=O)CC2)c(F)c1F	none
Cc1ccc(OCc2cn3cccnc3n2)cc1	Bcl-B Bim block 58
O=C(CCn1nc(-c2ccc(Cl)cc2)ccc1=O)NCc1ccccn1	none
CN(C)c1ccc(/C=C2/SC(=O)N(CCN=C3NS(=O)(=O)c4ccccc43)C2=O)cc1	Bim-Bcl-W 71, Bcl-B Bim block 92, Bim-Bcl-XL 50, Bim-Bcl-2 91, Bim-Bfl-1 48
COc1ccc(/C=C2\SC(=O)NC2=S)cc1OC	Bim-Bcl-2 53
CCN(c1cccc(C)c1)S(=O)(=O)c1ccc(OC)c([N+](=O)[O-])c1	none
COc1ccccc1Cn1nnc2c(=O)[nH]c(C3CCN(C(=O)c4ccc(F)cc4)CC3)nc21	Bcl-B Bim block 57
CN(C)S(=O)(=O)c1cccc(C(=O)OCC(=O)c2ccc3c(c2)NC(=O)CO3)c1	Bcl-B Bim block 43
CCN1C(=O)/C(=C/C=C2\C=CN(CC)c3ccccc32)SC1=S	Bim-Bfl-1 50
COc1ccc(S(=O)(=O)N2CCc3ccccc32)cc1NC(C)=O	none
CCN1/C(=C\c2ccc3cc(C)ccc3[n+]2CC)Sc2cc(C)c(C)cc21	none
O=C(NCCCNC(=O)c1cncc(O)c1)c1cncc(O)c1	none
COC(=O)c1ccc(C2Nc3cccc4cccc(c34)N2)cc1	none
O=C1CCCC2(O)C1C(c1cccc(Br)c1)NC(=O)N2Cc1ccccc1 (stereo not given)	Bim-Bcl-XL 49
O=C(NCc1ccco1)C1CC2CCC1C2 (stereo not given)	Bim-Bcl-XL 47
COCCSc1nnc(NC(=O)C2CC(=O)N(c3ccccc3)C2)s1 (stereo not given)	none
C=Cc1cccc(NC(=O)COc2ccccc2)c1	none
O=C(NCCCn1ccnc1)C(=O)NC1CCCCC1	none
COc1cc(C2Nc3cccc4cccc(c34)N2)ccc1OC(C)=O	Bim-Bfl-1 43
CCOC(=O)CCCNC(=O)c1cncc(O)c1	Bcl-B Bim block 68, Bim-Bcl-2 72, Bim-Bfl-1 46
O=C(O)/C=C/C(=O)NNC(=O)c1ccc(Br)cc1	Bim-Bcl-XL 41
COc1ccc(N=c2oc3cc(O)ccc3cc2C(=O)NCC2CCCO2)c(OC)c1 (stereo not given)	none
O=c1[nH]c(SCc2nc3ccccc3c(=O)n2-c2ccccc2C(F)(F)F)nc2ccccc12	Bim-Bcl-XL 41
Cc1ccc(NC(=O)C/C(N)=N/OC(=O)c2ccccc2)cc1	Bcl-B Bim block 64, Bim-Bcl-2 73, Bim-Bfl-1 51
CCN(CC)S(=O)(=O)c1cccc(C(=O)N/N=C/c2ccc(O)c(O)c2O)c1	Bcl-B Bim block 43, Bim-Bcl-XL 54
CCNC(=O)NCc1c(C)c(C)n(Cc2ccccc2)c1-n1cccc1	none
Cc1cccc(NC(=S)N2CCn3cccc3C2c2cccnc2)c1 (stereo not given)	Bcl-B Bim block 41
COc1cc2c(cc1OC)C(c1ccccc1F)OC(=O)C2 (stereo not given)	Bim-Bcl-W 89, Bcl-B Bim block 97, Bim-Bcl-XL 72, Bim-Bcl-2 98, Bim-Bfl-1 59
COc1ccc(COC(=O)NNC(=O)c2ccccc2Cl)cc1	Bcl-B Bim block 83, Bim-Bcl-2 83, Bim-Bfl-1 66
CCOC(=O)c1ccc(NC(=S)N2CCN(CCN=CC3=C(O)CC(C)(C)CC3=O)CC2)cc1	none
COc1cc(C2Nc3cccc4cccc(c34)N2)cc(OC)c1O	Bim-Bcl-W 42, Bim-Bfl-1 57
Cc1nc2ccccc2n1C1CCN(CC(=O)NCc2ccc(F)cc2)CC1	Bcl-B Bim block 64, Bim-Bcl-2 59
COc1ccc(CC(=O)OCC(=O)NCc2ccccc2Cl)cc1	none
COC(=O)c1[nH]c2ccccc2c1NC(=O)c1ccccc1[N+](=O)[O-]	Bcl-B Bim block 44
COC(=O)c1ccccc1COn1c(=O)c[n+]([O-])c2ccccc21	none

From PubChem
